From PubChem
ugtP null kill – growth inhibition of ugtP-null S. aureus, primary screen, RN4220 ugtP deletion, OD600; growth inhibition, % (test concentration not listed); 16 h; actives 0.54% (n = 330,000); in the data active means growth inhibition above about 68%;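 further: plate controls were untreated wells for no effect and antibiotic for full effect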
Mtb hypoxia inh – PubChem AID 1159583 | M. tuberculosis hypoxia-regulated fluorescent reporter, fluorescence | fluorescence inhibition, % (concentration not given with the values) | actives 0.1% (n = 300,000); in the data active means fluorescence inhibition mostly above about 23%, no sharp cut-off; inactive means mostly below about 17%
RecA intein inh – Mtb RecA intein splicing inhibitors, primary screen, biochemical, fluorescence, HTS; Protein RecA (Mycobacterium tuberculosis (strain ATCC 25618 / H37Rv)), P9WHJ3; cell-free RecA intein splicing; inhibition, % (no concentration beside the values); actives 0.75% (n = 290,000); AID 2221, 2009; in the data active means inhibition above about 30%;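 further: 0% = vehicle wells and 100% = reference inhibitor control wells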
Target sequence (P9WHJ3 whole entry, looked up): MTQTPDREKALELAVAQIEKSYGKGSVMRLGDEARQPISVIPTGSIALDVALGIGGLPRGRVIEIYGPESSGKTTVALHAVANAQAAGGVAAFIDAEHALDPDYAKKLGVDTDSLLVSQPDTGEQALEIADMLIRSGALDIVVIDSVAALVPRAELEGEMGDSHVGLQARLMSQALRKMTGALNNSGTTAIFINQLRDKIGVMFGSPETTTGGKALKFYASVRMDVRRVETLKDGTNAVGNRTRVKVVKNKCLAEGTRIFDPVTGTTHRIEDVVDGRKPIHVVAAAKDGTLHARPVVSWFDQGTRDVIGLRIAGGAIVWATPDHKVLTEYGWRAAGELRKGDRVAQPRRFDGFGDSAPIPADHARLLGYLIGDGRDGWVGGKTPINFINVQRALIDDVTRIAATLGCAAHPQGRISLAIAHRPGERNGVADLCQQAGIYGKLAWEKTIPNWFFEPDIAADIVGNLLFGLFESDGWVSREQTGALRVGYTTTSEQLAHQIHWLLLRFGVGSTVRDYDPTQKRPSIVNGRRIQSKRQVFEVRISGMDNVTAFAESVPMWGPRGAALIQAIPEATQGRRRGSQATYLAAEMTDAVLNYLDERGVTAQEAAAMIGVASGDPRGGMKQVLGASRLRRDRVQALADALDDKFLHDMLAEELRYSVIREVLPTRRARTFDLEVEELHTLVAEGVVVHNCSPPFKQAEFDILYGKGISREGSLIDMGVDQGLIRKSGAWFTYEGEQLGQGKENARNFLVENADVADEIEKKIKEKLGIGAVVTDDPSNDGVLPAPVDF
BJeLR viability – MLPCN primary cell-based screen for lethality selective to Ras in HRASV12 cells. AID 1554, 2009. BJeLR (HRASV12) viability, CellTiter-Glo ATP luminescence, 48 h. actives 0.17% (n = 300,000). inhibition, % (test concentration not listed); in the data active means inhibition above about 50%
RN4220 kill – growth inhibition of S. aureus RN4220, primary screen, OD600. actives 0.33% (n = 330,000). 16 h. inhibition, % (no concentration beside the values); in the data active means inhibition above about 85%;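 further: plate controls were untreated cells for no effect and reference antibiotic for full effect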
CCHFV vOTU inh – CCHFV vOTU protease inhibitors, primary screen, biochemical, Pep-AMC substrate, fluorescence. inhibition, % at 11.5 µM. Crimean-Congo hemorrhagic fever virus L polyprotein viral ovarian tumor (vOTU) protease …. actives 0.55% (n = 370,000); in the data active means inhibition above about 30%; further: 0% = vehicle wells with enzyme and 100% = no enzyme wells
* hit, by the source's call; nt = no result given. In the library only some 1.6% were active in any assay of this set; here they are far more common.

SMILES	ugtP null kill	Mtb hypoxia inh	RecA intein inh	BJeLR viability	RN4220 kill	CCHFV vOTU inh
Cc1nn(-c2ccccc2)c(C)c1C1C(C#N)=C(N)Oc2n[nH]c(C)c21 (configuration not stated)	0	5	63*	7	3	-15
Cn1cnc([N+](=O)[O-])c1NC(C)(C)C	3	nt	0	-15	0	5
O=C1C=C(c2ccc(-c3ccccc3)cc2)CC(c2ccc(Cl)cc2)C1 (configuration not stated)	1	7	nt	nt	-1	nt
Cc1ccc(C(C[N+](=O)[O-])c2c(N)n(C)c(=O)n(C)c2=O)cc1 (configuration not stated)	nt	nt	-3	-1	nt	-2
Cc1cccc(NC(=O)CCC(=O)NN=Cc2cc([N+](=O)[O-])ccc2O)c1	84*	5	nt	nt	94*	nt
COc1ccc(S(=O)(=O)N(C)CC2Oc3ccc(NC(=O)C4CC4)cc3C(=O)N(C(C)CO)CC2C)cc1 (configuration not stated)	12	14	nt	nt	7	nt
CC1CCCC(C)N1C(=O)COC(=O)c1cccnc1Cl (configuration not stated)	0	34*	nt	nt	4	22
COc1ccc(-c2cc(C3CCN(c4cc(Cl)nc(N)n4)CC3)[nH]n2)cc1	95*	1	9	9	-7	-6
O=C(O)CC/C(=C\c1ccccc1[N+](=O)[O-])c1nc2ccccc2s1	9	8	13	-5	-7	-7
c1ccc2[nH]c3cc4ncnc4cc3nc2c1	-4	nt	60*	-1	23	11
COc1ccc(S(=O)(=O)Nc2cccc3c2OC(CN(C)S(=O)(=O)c2ccc(Cl)cc2)C(C)CN(C(C)CO)C3=O)cc1 (configuration not stated)	-15	-6	nt	nt	0	nt
CCN1C(=NCCc2ccc(Br)cc2)NC(c2ccccc2)C(C(=O)OC)C1C (configuration not stated)	-25	-12	nt	nt	-2	nt
O=C(/C=C/c1cccs1)Nc1scc(-c2ccccc2)c1C(=O)O	4	7	47*	15	1	12
CCN1C(=O)C(NC(C)=O)c2cc(Br)ccc21 (configuration not stated)	-5	nt	0	-6	3	2
N=c1c2c(-c3ccccc3)c(-c3ccccc3)n(Cc3ccco3)c2ncn1CCCn1ccnc1	8	nt	5	52*	-5	19
CC1OC(n2cc(F)c(=O)[nH]c2=O)C(O)C1O (configuration not stated)	97*	-7	nt	nt	76	nt
CC1CN(C(C)CO)C(=O)c2cccc(NC(=O)Nc3ccc(C(F)(F)F)cc3)c2OC1CN(C)S(C)(=O)=O (configuration not stated)	-12	-4	nt	nt	-1	nt
CC[C@@]12C(=O)N(c3ccccc3)C(=O)N1C(c1ccc(OC)cc1)C1C(=O)N(C(C)(C)C)C(=O)C12 (some centres not stated)	1	-2	nt	nt	2	nt
COc1ccc(-c2ccc(C)cc2)cc1C1C2C=CCC[C@@]2(C)C(=O)N1Cc1ccccc1 (some centres not stated)	3	5	nt	nt	-5	nt
Nc1ccc2nc(-c3ccccc3)[nH]c2c1	-1	6	-5	-13	2	-319
NC(=O)CCCn1c(C(=O)c2ccc(Cl)cc2)c2ccc([N+](=O)[O-])cc2[n+]1[O-]	63	40*	7	2	50	0
CCOC(=O)CSc1nc(C(C)C)nc2sc(C)c(C)c12	89*	9	9	-5	10	1
CC1(C)SC2C(NC(=O)C(N)c3ccccc3)C(=O)N2C1C(=O)OC1OC(=O)c2ccccc21 (configuration not stated)	101*	22	nt	nt	100*	nt
CC(C)(C)OC(=O)CC1CC=CCC(CC(=O)NC(CO)Cc2ccccc2)C(=O)N2CCCC2COC1=O (configuration not stated)	1	-6	nt	nt	-2	nt
Cc1nn(C)c(C)c1C1C(C#N)=C(N)Oc2n[nH]c(C)c21 (configuration not stated)	-3	-1	43*	8	-4	6
SMILES	ugtP null kill	Mtb hypoxia inh	RecA intein inh	BJeLR viability	RN4220 kill	CCHFV vOTU inh
CCOc1ccc2nc(SCC(=O)N3CCCc4ccccc43)sc2c1	85*	5	8	6	5	4
CC1=NN(c2ccc(Cl)cc2)C(=O)C1C(c1ccccc1O)c1c(C)[nH]n(-c2ccc(Cl)cc2)c1=O (configuration not stated)	-2	4	26	8	9	nt
O=C1N=c2ccccc2=C1c1c(O)[nH]c2c(C(F)(F)F)cccc12	98*	8	-1	7	96*	-12
CCOc1ccccc1Nc1nc(-c2sc(NC(=O)c3ccc([N+](=O)[O-])cc3)nc2C)cs1	nt	nt	3	78*	nt	nt
COc1ccc(C(C)=NNC(=O)CNC(=O)/C=C/c2ccccc2OC)cc1	5	11	nt	nt	1	nt
CN(CC(Cc1ccccc1)N(CC(CC1CCCCC1)N(CCc1ccccc1)N=O)N=O)N=O (configuration not stated)	3	9	nt	nt	4	nt
Oc1ccc(/C(Cc2ccc3ccccc3n2)=N\Nc2ccccc2)c(O)c1	nt	nt	47*	3	nt	-4
O=C(C1=C(c2ccccc2)C(=O)c2ccccc2C1=O)c1ccccc1	96*	7	36*	32	97*	29
CN1C(=O)SC(=Cc2ccccc2OCc2ccc(C(=O)O)cc2)C1=O	8	3	nt	nt	21	nt
CCC=CC(=O)N1CC2(CC(c3cccc(NC(=O)CC)c3)=NO2)CC1C(N)=O (configuration not stated)	1	19	nt	nt	2	nt
Cc1nn(C)c(C(=O)NN=Cc2ccccn2)c1[N+](=O)[O-]	0	-3	nt	nt	3	nt
C=CCOC(=O)C1=CC(c2coc3ccccc3c2=O)C(CCCO)C(OCC)O1 (configuration not stated)	1	6	nt	nt	3	nt
O=C(CCl)N1c2ccccc2Sc2c1ccc1ccccc21	100*	nt	nt	nt	94*	13
COc1cc(C(=O)O[C@H]2CC(C)=CCC[C@]3(C)O[C@@H]3C(O)C2C(C)C)cc(OC)c1OC (some centres not stated)	-1	8	nt	nt	3	nt
COCc1ccc(O)c2ncccc12	98*	-12	2	10	98*	-4
C(=N\Nc1ncnc2sc3c(c12)CCC3)/c1cccs1	nt	nt	-4	4	nt	5
COc1cc(/C=C/[N+](=O)[O-])ccc1O	nt	nt	-1	72*	nt	-5
CCCCCCCCOc1ccc(C2CC(=O)NC2=O)cc1 (configuration not stated)	93*	-2	2	3	-1	9
